Reference: the supplement of paper PMC9694430

Experiments:
Experiment in all cases: thermal shift delta Tm vs DMSO control; higher = stronger stabilization (binding)
Settings in all cases: 12.5 µM; protein concentration 2 µM
LOC_OS02G45750-cb003 = system: LOC_OS02G45750-cb003
Procedure, shortened: (§1)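 Heating from 25°C to 95°C at 0.05°C/s, fluorescence was recorded for 19.5 μl wells of 2 μM E. coli-expressed, purified rice kinase domain in 100 mM potassium phosphate pH 7.5, 150 mM NaCl, 10% glycerol and 5 × SYPRO Orange with compound in DMSO. Boltzmann fits gave melting temperatures for this differential scanning fluorimetry assay. The shift reported is the mean of three replicates against the DMSO-only protein.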

LOC_OS02G54510-cb004 = system: LOC_OS02G54510-cb004
Procedure, shortened: as §1

LOC_OS03G04050-cb001 = system: LOC_OS03G04050-cb001
Procedure, shortened: as §1

LOC_OS03G12390-cb001 = system: LOC_OS03G12390-cb001
Procedure, shortened: as §1

LOC_OS03G27990-cb004 = system: LOC_OS03G27990-cb004
Procedure, shortened: as §1

LOC_OS03G50450-cb001 = system: LOC_OS03G50450-cb001
Procedure, shortened: as §1

LOC_OS03G50810-cb003 = system: LOC_OS03G50810-cb003
Procedure, shortened: as §1

LOC_OS04G35114-cb001 = system: LOC_OS04G35114-cb001
Procedure, shortened: as §1

LOC_OS04G38480-cb003 = system: T1, LOC_OS04G38480-cb003
T1 sequence (whole entry): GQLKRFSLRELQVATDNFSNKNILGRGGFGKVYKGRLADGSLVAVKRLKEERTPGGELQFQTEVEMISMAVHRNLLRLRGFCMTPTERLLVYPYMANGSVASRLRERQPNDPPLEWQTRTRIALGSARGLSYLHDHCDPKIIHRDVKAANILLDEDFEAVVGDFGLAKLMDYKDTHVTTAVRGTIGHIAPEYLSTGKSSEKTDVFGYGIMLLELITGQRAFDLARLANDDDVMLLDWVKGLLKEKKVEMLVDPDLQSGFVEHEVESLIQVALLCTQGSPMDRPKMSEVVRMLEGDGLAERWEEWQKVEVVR
Procedure, shortened: as §1

LOC_OS04G41100-cb001 = system: T2, LOC_OS04G41100-cb001
T2 sequence (whole entry): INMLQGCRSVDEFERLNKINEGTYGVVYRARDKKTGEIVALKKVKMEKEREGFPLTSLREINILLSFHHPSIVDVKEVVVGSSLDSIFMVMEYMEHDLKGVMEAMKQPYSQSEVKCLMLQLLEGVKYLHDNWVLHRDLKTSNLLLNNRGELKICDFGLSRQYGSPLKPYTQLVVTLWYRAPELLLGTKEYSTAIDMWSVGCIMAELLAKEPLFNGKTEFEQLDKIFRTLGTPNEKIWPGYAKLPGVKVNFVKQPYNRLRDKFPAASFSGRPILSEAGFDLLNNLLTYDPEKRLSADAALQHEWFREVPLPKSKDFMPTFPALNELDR
Procedure, shortened: as §1

LOC_OS04G57630-cb004 = system: LOC_OS04G57630-cb004
Procedure, shortened: as §1

LOC_OS05G07850-cb002 = system: LOC_OS05G07850-cb002
Procedure, shortened: as §1

LOC_OS05G16824-cb004 = system: LOC_OS05G16824-cb004
Procedure, shortened: as §1

LOC_OS05G28520-cb001 = system: LOC_OS05G28520-cb001
Procedure, shortened: as §1

LOC_OS05G30820-cb001 = system: LOC_OS05G30820-cb001
Procedure, shortened: as §1

LOC_OS05G43570-cb004 = system: LOC_OS05G43570-cb004
Procedure, shortened: as §1

LOC_OS06G16330-cb003 = system: LOC_OS06G16330-cb003
Procedure, shortened: as §1

LOC_OS06G22820-cb001 = system: T3, LOC_OS06G22820-cb001
T3 sequence (whole entry): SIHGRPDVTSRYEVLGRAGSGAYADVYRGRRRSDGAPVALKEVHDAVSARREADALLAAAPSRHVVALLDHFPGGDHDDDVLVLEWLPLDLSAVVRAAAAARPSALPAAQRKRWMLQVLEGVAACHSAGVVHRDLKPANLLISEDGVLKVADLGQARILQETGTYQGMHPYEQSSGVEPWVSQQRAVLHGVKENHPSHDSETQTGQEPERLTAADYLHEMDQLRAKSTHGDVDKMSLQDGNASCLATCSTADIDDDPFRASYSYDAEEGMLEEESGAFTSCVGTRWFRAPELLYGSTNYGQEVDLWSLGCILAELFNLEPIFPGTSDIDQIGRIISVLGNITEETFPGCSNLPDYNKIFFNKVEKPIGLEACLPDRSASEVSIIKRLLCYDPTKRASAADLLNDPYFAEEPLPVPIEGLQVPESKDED
Procedure, shortened: as §1

LOC_OS07G06570-cb004 = system: LOC_OS07G06570-cb004
Procedure, shortened: as §1

LOC_OS07G07230-cb001 = system: LOC_OS07G07230-cb001
Procedure, shortened: as §1
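Further: purified Escherichia coli-expressed rice kinase domain construct.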

LOC_OS06G16330-cb003, sequence (as listed by the source): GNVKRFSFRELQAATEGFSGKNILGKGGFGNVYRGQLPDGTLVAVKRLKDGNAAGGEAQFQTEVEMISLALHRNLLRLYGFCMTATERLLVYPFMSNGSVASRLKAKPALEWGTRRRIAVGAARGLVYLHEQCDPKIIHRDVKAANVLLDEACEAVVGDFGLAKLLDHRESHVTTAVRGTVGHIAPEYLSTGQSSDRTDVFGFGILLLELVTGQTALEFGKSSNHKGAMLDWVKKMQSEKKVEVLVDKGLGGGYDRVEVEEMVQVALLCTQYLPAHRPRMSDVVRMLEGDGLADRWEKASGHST

Row | Compound | thermal shift delta Tm (LOC_OS02G45750-cb003) | thermal shift delta Tm (LOC_OS02G54510-cb004) | thermal shift delta Tm (LOC_OS03G04050-cb001) | thermal shift delta Tm (LOC_OS03G12390-cb001) | thermal shift delta Tm (LOC_OS03G27990-cb004) | thermal shift delta Tm (LOC_OS03G50450-cb001) | thermal shift delta Tm (LOC_OS03G50810-cb003) | thermal shift delta Tm (LOC_OS04G35114-cb001) | thermal shift delta Tm (LOC_OS04G38480-cb003) | thermal shift delta Tm (LOC_OS04G41100-cb001) | thermal shift delta Tm (LOC_OS04G57630-cb004) | thermal shift delta Tm (LOC_OS05G07850-cb002) | thermal shift delta Tm (LOC_OS05G16824-cb004) | thermal shift delta Tm (LOC_OS05G28520-cb001) | thermal shift delta Tm (LOC_OS05G30820-cb001) | thermal shift delta Tm (LOC_OS05G43570-cb004) | thermal shift delta Tm (LOC_OS06G16330-cb003) | thermal shift delta Tm (LOC_OS06G22820-cb001) | thermal shift delta Tm (LOC_OS07G06570-cb004) | thermal shift delta Tm (LOC_OS07G07230-cb001)
1 | CN1CCN(CCOc2cc(OC3CCOCC3)c3c(Nc4c(Cl)ccc5c4OCO5)ncnc3c2)CC1 [Saracatinib (AZD0530)] | 2.36 °C | 0.77 °C | 0.38 °C | 2.47 °C | 1.15 °C | 0.13 °C | 3.05 °C | 7.08 °C | 3.11 °C | 0.53 °C | 0.78 °C | 7.68 °C | 3.59 °C | 0.24 °C | 0.41 °C | 0.7 °C | 7.52 °C | 0.89 °C | 1.29 °C | 0.13 °C
2 | CS(=O)(=O)CCNCc1ccc(-c2ccc3ncnc(Nc4ccc(OCc5cccc(F)c5)c(Cl)c4)c3c2)o1 [Lapatinib] | 0.06 °C | -0.31 °C | 0.53 °C | 1.17 °C | 0.47 °C | 1.2 °C | 1.16 °C | 2.03 °C | 3.11 °C | 0.92 °C | 0.95 °C | 5.03 °C | -0.92 °C | 0.22 °C | 0.61 °C | 1.4 °C | 0.59 °C | 1.74 °C | 2.3 °C | -0.12 °C
3 | CCn1cc(-c2ccnc3[nH]c(-c4cccc(CN(C)C)c4)cc23)c(-c2ccc(NC(=O)N(C)C)cc2)n1 | 2.5 °C | 0.45 °C | 0.74 °C | 0.47 °C | 0.5 °C | 0.98 °C | 1.14 °C | 1.02 °C | 1.93 °C | 1.22 °C | 1.27 °C | 8.63 °C | 0.47 °C | 0.42 °C | 0.52 °C | 0.64 °C | 4.22 °C | 0.71 °C | 1.35 °C | 0.42 °C
4 | Cc1ccccc1-n1c(Cn2nc(-c3cccc(O)c3)c3c(N)ncnc32)nc2cccc(C)c2c1=O | -2.16 °C | -0.05 °C | -0.24 °C | -0.5 °C | – | 0.05 °C | 0.27 °C | 0.34 °C | – | – | – | 0.71 °C | -1.12 °C | 0.91 °C | 0.79 °C | 0.31 °C | – | – | – | 1 °C
5 | CC(C)(C)NS(=O)(=O)c1cncc(-c2cc(F)c3nc(N)nn3c2)c1 | 0.74 °C | 0.24 °C | 0.64 °C | 0.19 °C | 0.94 °C | 0.53 °C | 0.4 °C | 0.87 °C | 0.98 °C | 0.29 °C | 0.3 °C | 1.74 °C | 0.61 °C | 0.78 °C | 0.53 °C | 0.59 °C | 0.88 °C | 0.87 °C | 1.73 °C | 0.06 °C
6 | Cc1cc(O)c2c(c1)C(=O)c1cccc(O)c1C2=O [Chrysophanic Acid] | 0.14 °C | -1.28 °C | -0.08 °C | -1.54 °C | 0.02 °C | 0.03 °C | -0.82 °C | 0.09 °C | -1.19 °C | 0.06 °C | -0.6 °C | 1.45 °C | – | 0.74 °C | 0.15 °C | -0.12 °C | -0.34 °C | -0.85 °C | 1.81 °C | -0.41 °C
7 | Oc1ccc(Nc2nc(-c3ccc(Cl)cc3)cs2)cc1 | 0.87 °C | -1.06 °C | 1.13 °C | 1.19 °C | 1.07 °C | 1.19 °C | 1.34 °C | 2.45 °C | -1.18 °C | 0.69 °C | 0.01 °C | 3.59 °C | -0.03 °C | 0.45 °C | 1.05 °C | -0.07 °C | 0.92 °C | 0.79 °C | -0.41 °C | 0.38 °C
8 | COc1ncc(-c2cc(-c3ncc(CN4C[C@@H](C)O[C@@H](C)C4)o3)c3cn[nH]c3c2)cc1NS(C)(=O)=O | 0.86 °C | 0.25 °C | 0.39 °C | -0.09 °C | 0.23 °C | 0.64 °C | 0.71 °C | 1.06 °C | 0.79 °C | 0.49 °C | 0.12 °C | 1.71 °C | -0.4 °C | 0.61 °C | 0.21 °C | 0.39 °C | -0.32 °C | 0.44 °C | 0.86 °C | 0.19 °C
9 | Cc1[nH]c(/C=C2\C(=O)Nc3ccccc32)c(C)c1CCC(=O)O [Orantinib (TSU-68, SU6668)] | 0 °C | 2.74 °C | 0.04 °C | 9.53 °C | 0.65 °C | 5.03 °C | 0 °C | 8.78 °C | 4.57 °C | 0.53 °C | 0.84 °C | 9.92 °C | 0 °C | 0.62 °C | 1.03 °C | 0.68 °C | – | 0.6 °C | 1.28 °C | 0.28 °C
10 | Cc1ncc(CO)c(CO)c1O [Pyridoxine] | 0.81 °C | -0.02 °C | 0.53 °C | -0.09 °C | 0.25 °C | 0.62 °C | 0.03 °C | -0.36 °C | 0.12 °C | 0.24 °C | -0.04 °C | 0.43 °C | – | -0.11 °C | 0.06 °C | 0.36 °C | -0.45 °C | 0.67 °C | 1.06 °C | 0.72 °C
11 | CCC[C@H](NC(=O)/C(C#N)=C/c1cccc(Br)n1)c1ccccc1 [Degrasyn (WP1130)] | -2.36 °C | -1.29 °C | 0.2 °C | -5.26 °C | -3.68 °C | -0.35 °C | -2.71 °C | -2.87 °C | 1.05 °C | -0.61 °C | -2.22 °C | -0.67 °C | – | -0.84 °C | 0.52 °C | -0.8 °C | -2.97 °C | 0.49 °C | -0.53 °C | 0.24 °C
12 | C[C@@]1(C(=O)Nc2ccc(F)nc2)CCCN1c1nc(Nc2cc(C3CC3)n[nH]2)c2cccn2n1 | -1.4 °C | 2.49 °C | 0.25 °C | 0.55 °C | 0.21 °C | -0.6 °C | 1.17 °C | 2.02 °C | 1.6 °C | 0.62 °C | 0.45 °C | 6.93 °C | 7.72 °C | 1.51 °C | 0.52 °C | 0.32 °C | 7.13 °C | -0.88 °C | 1.23 °C | 0.05 °C
